Results reported in PubChem BioAssay (NCATS).
Inconclusive results are not listed. Active and inactive are the calls of the source. The call rests on the fitted dose curve; in most records, active means well fitted curve in the direction sought with a large enough effect; inconclusive means small, poorly fitted or top-dose-only effect, or another doubt; inactive means no such curve, though single readings can be large; an effect the other way counts as inactive or inconclusive.

Tests used:
[1] = P-glycoprotein substrates identified in KB-8-5-11 adenocarcinoma cell line, qHTS therapeutic library screen (AID 1346987); settings: KB-8-5-11 (P-gp overexpressing) viability, CellTiter-Glo, 72 h; series mostly up to 44.5 µM; further: nearly all actives have a fitted effect of over 65% in size
Procedure, shortened: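 Human cervical adenocarcinoma KB-8-5-11 cells, selected in colchicine to over-express P-gp and assayed without it, were exposed for 72 h to titrated compounds. An ATP-based luminescent viability signal gave AC50.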

[2] = tested on: Zika virus NS2B-NS3 protease (unlinked complex); test: Primary screen GU Rhodamine qHTS for Zika virus inhibitors: Unlinked NS2B-NS3 protease assay (AID 1347159); settings: Recombinant ZIKV NS2B-NS3 protease, Rhodamine110 substrate fluorescence; series mostly up to 107 µM; further: nearly all actives have a fitted effect of over 60% in size
Procedure, shortened: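 Percent inhibition came from the 15-min rise in Rhodamine110 fluorescence (1.5 microM substrate, ~15% conversion), normalized to no-inhibitor and no-enzyme wells and Hill-fitted. Unlinked protease, 25 nM, pH 8.0 Tris buffer; compounds up to 114 microM, 15-min preincubation.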

[3] = tested on: Zika virus NS2B-NS3 protease (linked construct); test: Primary screen NINDS Rhodamine qHTS for Zika virus inhibitors (AID 1347160); settings: purified NS2B-NS3 protease, Rhodamine110 substrate fluorescence; series mostly up to 33.1 µM; further: nearly all actives have a fitted effect of over 55% in size
Procedure, shortened: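 Rhodamine110-peptide cleavage (1.5 µM substrate) by 25 nM linked NS2B-NS3 enzyme at pH 8.0 (Tris, Tween 20), after 15 min RT preincubation with compounds; 15-min fluorescence change normalized to controls and Hill-fitted.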

Measured: Potency

CCCCC(=O)N1c2ccccc2NC2=C(C(=O)CCC2)C1c1ccccc1Cl (stereo not given)
inactive: all assays above

Cc1onc(-c2ccccc2Cl)c1C(=O)N(C)c1ccc(Cl)cc1
inactive: all assays above

O=C(CC1CC(c2ccc(F)cc2F)=NO1)N1CCOCC1 (stereo not given)
inactive: all assays above

NC(=O)[C@@H]1CC[C@H](c2ccc(OCc3ccccc3F)cc2)N1
inactive: all assays above

C=CC(C)(CC/C=C(\C)C(=O)OC[C@H]1O[C@@H](OC(C)(C=C)CC/C=C(\C)C(=O)O[C@H]2[C@H](O)[C@@H](O)[C@H](OC(C)(C=C)CC/C=C(\C)C(=O)O)O[C@@H]2CO)[C@H](O)[C@@H](O)[C@@H]1O)O[C@@H]1O[C@H](CO)[C@@H](O)[C@H](O)[C@H]1O (stereo not given in full)
inactive: [1] inactive [at 9.29 µM] | [2] | [3]

O=C(OC[C@H]1O[C@H](O[C@H]2CO[C@H](CO)[C@@H](O)[C@@H]2O)[C@H](O)[C@@H](O)[C@H]1O)c1ccccc1
inactive: all assays above

COc1cc(O)cc(C)c1C(=O)O[C@H]1[C@@H](O)[C@@H](n2ccc(=O)[nH]c2=O)O[C@@H]1CO
inactive: all assays above

COc1ccc(CC(=O)NCc2ccccc2-c2ccccc2C(=O)NCCc2cccnc2)cc1
inactive: all assays above

CN(C)CCC[C@]1(c2ccc(F)cc2)OCc2cc(C#N)ccc21
inactive: all assays above

CC(CC12CCCN1C(=O)C1CCCN1C2=O)OC(N)=O (stereo not given)
inactive: all assays above
